# CYP2C9 activ – increases human cytochrome P450 2C9 activity | P11712 | recombinant CYP2C9, luciferin-H conversion, luminescence; active compounds read high; factor 1 = untreated enzyme, 0 = blocked | activation factor at 5 µM | 96,000 tested, 1.4% active;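 active = activation factor of 2 or more for CYP2C9 at a 5 µM dose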;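 also: 0 = sulfaphenazole-blocked wells and 1 = vehicle-only wells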
# CYP2C19 inh – inhibitors of human CYP2C19; P33261; CYP2C19 Supersomes, luciferin-H EGE luminescence, 30 min; inhibition, % at 5 µM; 96,000 tested, 21% active; AID 778;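 active = CYP2C19 inhibition above a set limit at 5 µM in the primary screen, cut at about 50% in these data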;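 also: plate controls were negative control wells for no effect and 2.5 mM tranylcypromine positive control for full effect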
# Target sequence (P33261 whole entry, looked up): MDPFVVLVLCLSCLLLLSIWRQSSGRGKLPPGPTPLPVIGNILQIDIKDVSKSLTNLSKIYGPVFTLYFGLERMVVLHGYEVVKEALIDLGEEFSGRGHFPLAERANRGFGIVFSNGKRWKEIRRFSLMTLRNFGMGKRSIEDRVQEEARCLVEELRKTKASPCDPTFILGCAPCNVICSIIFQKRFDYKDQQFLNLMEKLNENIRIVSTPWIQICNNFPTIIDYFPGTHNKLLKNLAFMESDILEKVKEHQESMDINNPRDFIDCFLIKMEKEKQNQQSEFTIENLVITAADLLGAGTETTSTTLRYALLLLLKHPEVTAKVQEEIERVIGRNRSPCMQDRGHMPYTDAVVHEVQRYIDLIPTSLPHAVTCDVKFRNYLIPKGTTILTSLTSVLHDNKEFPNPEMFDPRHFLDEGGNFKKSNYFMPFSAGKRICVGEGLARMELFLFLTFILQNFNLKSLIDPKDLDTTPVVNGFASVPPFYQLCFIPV
# CYP2C19 act – cytochrome P450 2C19 (human) activation; P33261; recombinant CYP2C19, luciferin-H EGE luminescence; active compounds read high; 0 = fully inhibited enzyme, 1 = untreated enzyme; activation factor at 5 µM; 96,000 tested, under 10 active; AID 1025;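 active = activation factor of at least 2 at 5 µM in the primary screen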;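 also: 0 = wells with 2.5 mM tranylcypromine and 1 = vehicle-only wells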
# CYP2C9 inhib – inhibitors of human CYP2C9 | 96,000 tested, 20% active | P11712 | CYP2C9 Supersomes, luciferin-H conversion, luminescence | inhibition, % at 5 µM;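 active = blocking of liver enzyme CYP2C9 beyond about 50% at 5 µM, limit read from the data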
# * hit, by the source's call. Only some compounds are listed: those with a hit (about 31% of all), similar ones and a draw of the others.
SMILES,CYP2C9 activ,CYP2C19 inh,CYP2C19 act,CYP2C9 inhib
CCC1=NC(c2ccccc2OC)N(O)C1(C)C (stereo unspecified),1.1,-1.0,1,-6.0
O=C(OCc1nc2ccc(Cl)cc2n1CCO)c1ccc2c(c1)OCO2,0.6,17.4,0.8,42.6
Cc1coc(C)c1C(=O)CC1(O)C(=O)N(Cc2ccccc2)c2ccccc21 (stereo unspecified),0.6,98.5*,0,39.3
O=C(Nc1ccc2nsnc2c1)c1ccc2c(c1)OCO2,1,0.9,1,4.1
CCc1ccccc1N(C(=O)c1cccs1)C1C=CS(=O)(=O)C1 (stereo unspecified),0.9,71.1*,0.3,13.8
Cc1cc(C)n(-c2nc(NCC3CCCO3)c3c4c(sc3n2)COC(C)(C)C4)n1 (stereo unspecified),0.8,1.3,1,20.0
Cc1ccc2nc(-c3ccccc3)cc(C(=O)N3CCc4ccccc4C3)c2c1,0.7,20.1,0.8,32.8
O=C1CC(c2ccccc2)CC(O)=C1C=NC1CCCCC1 (stereo unspecified),1.1,-2.0,1,-6.7
COc1ccc(CCNC(=O)C2(C)CCC(=O)N2Cc2ccc3c(c2)OCO3)cc1OC (stereo unspecified),1,53.7*,0.5,-1.2
C=C(C)CSc1nc2c(c(=O)[nH]c(=O)n2C)n1CCC(C)C,0.3,27.4,0.7,70.5*
COC(=O)CSc1nc2sc3c(c2c(=O)n1-c1ccccc1)CCN(C)C3,0.9,32.5,0.7,6.1
CCOCCCn1c(SCC(=O)NC(C)C)nc2ccccc2c1=O,0.5,45.2,0.5,45.1
Cn1c(=O)c2c(ncn2Cc2cccc(Cl)c2)n(C)c1=O,0.9,46.6,0.5,12.8
Cc1nn(Cc2ccccc2Cl)c(C)c1NC(=O)C1C2CCC(O2)C1C(=O)O (stereo unspecified),0.7,94.1*,0.1,27.4
COC(=O)C(C(=O)NCC1CCCO1)C1CCCC1 (stereo unspecified),0.9,9.1,0.9,14.9
O=C(/C=C/c1ccccc1)N1CCN(c2ccccn2)CC1,0.5,47.5,0.5,52.9*
CCN(Cc1ccccc1)C(=O)c1cc2c(=O)oc3ccc(C)cc3c2s1,1.4,16.7,0.8,-40.7
Cc1nc(CS(=O)(=O)c2ccc(Cl)cc2)cc(N2CCOCC2)n1,0.5,80.5*,0.2,52.6*
O=C(CSc1nccn1-c1ccccc1)Nc1ccc2c(c1)OCO2,0.3,87.1*,0.1,73.8*
CCN1C(=O)c2cccc3c(NC(=O)c4ccc(S(=O)(=O)N5CCOCC5)cc4)ccc1c23,0.3,38.4,0.6,73.7*
Cc1ccc(C(=O)N2CCN(c3ccc(C(F)(F)F)cn3)CC2)c(C)c1,0.8,63.5*,0.4,18.9
C=CCn1c(=N)n(CC(=O)OCC)c2ccccc21,1,4.2,1,4.8
COc1ccc(/C=C(/C#N)C(=O)Nc2cccc(C)c2C)cc1C(=O)O,0.8,58.2*,0.4,15.8
CCn1nc2cc(C(=O)NCc3cc(C(F)(F)F)cc(C(F)(F)F)c3)ccc2c1OC,0.8,24.9,0.8,19.9
Cc1cccc(Nc2nc(NC(C)C)nc(Oc3ccc(=O)n(C)n3)n2)c1,0.5,15.7,0.8,52.7*
SMILES,CYP2C9 activ,CYP2C19 inh,CYP2C19 act,CYP2C9 inhib
COc1ccc(CNC(=O)CCc2c(C)nc3ncnn3c2C)cc1,1.1,-11.3,1.1,-5.1
CC1(C)Cc2c(C#N)c(NCc3ccco3)nc(-c3ccco3)c2CO1,0.8,-3.0,1,19.1
Fc1ccc(CSc2nc3ncc(Br)cc3[nH]2)cc1,0.8,54.6*,0.5,20.9
O=C(CSc1nnc(-c2ccco2)o1)NC1CC2CCC1C2 (stereo unspecified),0.8,56.1*,0.4,18.1
Clc1ccc2[nH]c3c(c2c1)CCc1cn[nH]c1-3,0.5,17.6,0.8,54.9*
CC(C)N1CC(O)=C(c2ccccc2)C1=N,1,-9.0,1.1,2.8
COC(=O)c1cc2c(-c3ccccc3)c(C)c3ccccn3c-2c1C(=O)OC,0.1,67.2*,0.3,87.6*
Cc1ccc(N(CC(O)CON=C2c3ccccc3-c3ccccc32)S(C)(=O)=O)cc1 (stereo unspecified),0.5,46.9,0.5,53.2*
CC(Sc1nnc(C2CCCCC2)n1N)C(=O)NCc1ccc2c(c1)OCO2 (stereo unspecified),0.7,32.5,0.7,30.6
CC(NC(=O)CSc1nc2ccccc2n1CCC#N)c1ccc(F)cc1 (stereo unspecified),0.5,93.7*,0.1,54.7*
O=c1ccn(-c2cccc(C(F)(F)F)c2)nc1-c1ccn(-c2cccc(Cl)c2)n1,0.5,27.6,0.7,52.2*
O=C1N2CN(C(c3ccccc3)c3ccccc3)CN=C2SC1(CO)CO,1,7.5,0.9,1.6
COCC(O)CSc1nc(C)[nH]c1[N+](=O)[O-] (stereo unspecified),1.2,-10.5,1.1,-18.7
CCOC(=O)N1CCN(C(=O)c2cnn3ccccc23)CC1,0.9,42.8,0.6,5.3
COc1cccc(Oc2nnnn2-c2ccccc2)c1,0.8,60.4*,0.4,24.9
O=C(C1CC1)N1CCN=C1SCc1cccc(C(F)(F)F)c1,0.3,95.2*,0,70.1*
COc1cc(Cl)c(C)cc1NC(=O)COc1cc(C)nc(C(C)C)n1,0.5,48.5,0.5,50.9*
COc1ccccc1N1CCN(C(=O)CSc2nnc3n2C(C)(C)Cc2ccccc2-3)CC1,0.6,92.2*,0.1,38.5
COc1cccc(-c2ccc(C#N)c(OC(=O)c3ccc(Cl)cc3)n2)c1,0.7,10.9,0.9,27.3
CCC(C)(C)NC(=O)C(c1ccncc1)N(Cc1cccs1)C(=O)Cn1nnc2ccccc21 (stereo unspecified),0.8,35.9,0.6,22.6
Cc1ccc(C)n1-c1nc(=S)[nH][nH]1,0.1,76.1*,0.2,87.7*
CCOC(=O)c1cc(-c2ccccc2)sc1NC(=O)c1ccc(OC)cc1,0.8,0.3,1,19.3
COc1ccc2c(=O)cc(C(F)(F)C(F)(F)F)oc2c1,1,38.2,0.6,3.1
NC(=O)C(c1ccc(Cl)cc1)c1ncc(C(F)(F)F)cc1Cl (stereo unspecified),0.9,73.3*,0.3,9.8
COc1cccc(Cn2c(Oc3cccc(C)c3)nc3c2c(=O)n(C)c(=O)n3C)c1,0.6,21.8,0.8,43.5
SMILES,CYP2C9 activ,CYP2C19 inh,CYP2C19 act,CYP2C9 inhib
N#Cc1cccc(-n2nnnc2-c2ccccn2)c1,0.9,8.7,0.9,8.1
CN(C)S(=O)(=O)N1CCN(CC(=O)Nc2cc(Cl)ccc2Cl)CC1,0.7,71.5*,0.3,29.2
CCOC(=O)C1CCN(CC(O)COc2ccc(C(C)(C)C)cc2)CC1 (stereo unspecified),0.6,56.0*,0.4,40.0
CCC1(C(=O)OC)NC(c2ccco2)C2C(=O)N(c3ccc(C)cc3)C(=O)C21 (stereo unspecified),1,22.6,0.8,1.9
CCOC(=O)C1CCCN(Cc2ccccc2F)C1 (stereo unspecified),1.2,75.0*,0.3,-18.1
CCNC(=O)COC(=O)c1ccc(S(=O)(=O)N2CCCCCC2)cc1,0.7,4.7,1,33.6
CCN(CC(=O)NCc1ccc(F)cc1)C(=O)C1CCN(C(=O)Nc2ccccc2)CC1,1.1,1.6,1,-10.4
CCOC(=O)C1CCCN(Cc2c(Cl)cccc2Cl)C1 (stereo unspecified),0.8,41.3,0.6,24.2
